Reference: PubChem BioAssay (Tox21)
Where “and” joins values, the source holds several entries; their conditions need not be identical. Equal entries are not always repeated. Results filed as inconclusive are left out. Some compounds were tested as several samples or in several runs, with calls that do not always agree. Calls of active or inactive are those of the source. Unless noted, calls come from the whole dose curve; as a rule, active = well fitted curve in the direction sought with a large enough effect in the repeat runs; inconclusive = weak or mixed curves; inactive = no such curve, though single readings can be large; an effect the other way counts as inactive or inconclusive.

What was measured:
[1] = qHTS assay to identify small molecule agonists of the hypoxia (HIF-1) signaling pathway - cell viability counter screen (AID 1224844; calls by dose curve; note: nearly all actives have a fitted effect of over 50% in size)
How it was run: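 HRE-bla ME-180 cells, 2,000/well in 0.5% dialyzed FBS medium, treated 17 h at 37C with compounds. Viability read in the same wells as the bla reporter, by CellTiter-Glo luminescence after 30 min at room temperature.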

[2] = qHTS assay to identify small molecule agonists of H2AX (AID 1224845; active = well fitted activation curve with a large enough effect in the signal ratio in the repeat runs, not every such curve was filed as active; the % refers to the signal ratio)
How it was run: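 Wild-type CHO-K1 cells, plated overnight, exposed 3hr at 37C to 15 concentrations (0.76% DMSO final). Lysed, then HTRF anti-pH2AX (S139) cryptate and anti-H2AX-d2 antibodies, 24 hr room temperature; 665/620 nm emission read.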

[3] = qHTS assay to identify small molecule agonists of H2AX - cell viability counter screen (AID 1224847; calls by dose curve; note: top concentration of the series differs between compounds; nearly all actives have a fitted effect of over 30% in size)
How it was run: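 Cells plated first: CHO-K1, 1000 per well in 10% FBS medium, incubated overnight at 37C. Then 15-point compound titration added (final DMSO 0.76%) for 3 hr. Finally CellTiter-Glo added and luminescence read.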

[4] = qHTS assay to identify small molecule agonists of the estrogen related receptor (ERR) signaling pathway from Tox21 library (AID 1224849; calls by dose curve; note: nearly all actives have a fitted effect of over 15% in size); settings: ERR reporter cell line, ONE-Glo luciferase, 18 h; at 92.4 µM (top of the series) unless noted
How it was run: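 ERR reporter cells (NTP line) pre-incubated 6 hours at 37 C, then exposed to compounds for 18 hours at 37 C. ONE-Glo luciferase luminescence was read after 30 minutes at room temperature.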

[5] = qHTS RealTime-Glo MT Cell Viability Assay in HepG2 cells - 24 hour (AID 1224867); note: nearly all actives have a fitted effect of over 50% in size
How it was run: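 Luminescence read-out: viable HepG2 cells reduce a prosubstrate to a NanoLuc substrate, giving a signal proportional to live cell number. Reads taken at 0, 8, 16, 24, 32 and 40 h of compound exposure at 37 C.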

[6] = qHTS RealTime-Glo MT Cell Viability Assay in HEK293 cells - 32 hour (AID 1224868); note: nearly all actives have a fitted effect of over 50% in size; note: potency is the fitted concentration of half-maximal effect; for activity change, negative = cytotoxic: top concentration of the series differs between compounds
How it was run: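 Nonlytic real-time viability readout: viable cells convert prosubstrate to NanoLuc substrate, giving luminescence proportional to live cell number. HEK293, 600 cells/well, compound added after 5 h, continuous culture at 37 C.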

[7] = A CellTox Green Cytotoxicity Assay to monitor cytotoxicity in HEK293 cells - 0 hour (AID 1224869); note: nearly all actives have a fitted effect of over 50% in size; note: potency is the fitted concentration of half-maximal effect
How it was run: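 HEK293 cells, 600/well, were preincubated 5 hours and then exposed to compounds at 37 C for up to 40 hours. A cell-impermeant cyanine dye staining dead-cell DNA was read by fluorescence at 0, 8, 16, 24, 32 and 40 h time points.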

[8] = qHTS RealTime-Glo MT Cell Viability Assay in HepG2 cells - 40 hour (AID 1224870); note: nearly all actives have a fitted effect of over 50% in size
How it was run: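 HepG2 cells (600/well) mixed with RealTime-Glo MT reagent, settled 5 h at 37 C/5% CO2 before compound addition. Nonlytic NanoLuc luminescence from viable-cell prosubstrate reduction read repeatedly during 40 h treatment at 37 C.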

[9] = qHTS assay to identify small molecule antagonists of the estrogen related receptor (ERR) signaling pathway from Tox21 library (AID 1224848); note: nearly all actives have a fitted effect of over 50% in size
How it was run: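 Luminescent reporter read-out (ONE-Glo) from NTP's ERR cell line after 18 h treatment at 37 C with DMSO-dissolved Tox21 compounds; cells pre-plated 6 h beforehand at 2,000 per well.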

[10] = qHTS assay to identify small molecule agonists of the hypoxia (HIF-1) signaling pathway (AID 1224846; active = well fitted activation curve with a large enough effect in the signal ratio in the repeat runs, not every such curve was filed as active; the % refers to the signal ratio)
How it was run: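 HRE-bla ME-180 beta-lactamase reporter cells in medium with 0.5% dialyzed FBS, pre-incubated 5 h then exposed to compounds 17 h at 37C, 5% CO2; reporter induction read with CCF4-AM FRET substrate.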
% is set by controls: 0 for no effect and ±100 for the full control effect.

CCCCOCCOCCOCCCC
inactive: Potency [1] | outcome [2] | Potency [3] | activity change, positive = activation [4] 0.577% | Potency [5] | Potency [6] | Potency [7] | Potency [8]

Cc1c(O)cccc1O
inactive: Potency [1] | outcome [2] | Potency [3] | activity change, positive = activation [4] 2.02% | Potency [5] | Potency [6] | Potency [7] | Potency [8]

O=C1CCCCCCCCCCCN1
inactive: Potency [1] | outcome [2] | Potency [3] | Potency [5] | Potency [6] | Potency [7] | Potency [8]

CC[N+](C)(C)c1cccc(O)c1
inactive: Potency [1] | outcome [2] | Potency [3] | Potency [5] | Potency [6] | Potency [7] | Potency [8]

Nc1cc(=O)[nH]c(N)n1
inactive: Potency [1] | outcome [2] | Potency [3] | Potency [5] | Potency [6] | Potency [7] | Potency [8]

C[N+](C)(C)CCCCCC[N+](C)(C)C
inactive: Potency [1] | outcome [2] | Potency [3] | Potency [5] | Potency [6] | Potency [7] | Potency [8]

CC(=O)OCC(=O)[C@@]1(O)CC[C@H]2[C@@H]3CCC4=CC(=O)CC[C@]4(C)[C@H]3C(=O)C[C@@]21C
inactive: Potency [1] | outcome [2] | Potency [3] | Potency [5]

CCCCCCCCCCCCN(CCCCCCCCCCCC)CCCCCCCCCCCC
inactive: Potency [1] | outcome [2] | Potency [3] | Potency [9] | activity change, positive = activation [4] 5.6% | Potency [5] | Potency [7] | Potency [8]

CCC=O
inactive: Potency [1] | outcome [2] | Potency [3] | activity change, positive = activation [4] 0.85% | Potency [5] | Potency [6] | Potency [7] | Potency [8]

Cc1cccc(C)c1NC(=O)C(C)N (configuration not stated)
active: Potency [7] 21.3 µM
inactive: Potency [1] | outcome [2] | Potency [3] | activity change, positive = activation [4] 3.88% [at 42.5 µM] | Potency [5] | Potency [8]

CCOC(=O)[C@H](CCc1ccccc1)N[C@@H](C)C(=O)N1[C@H](C(=O)O)C[C@@H]2CCC[C@@H]21
inactive: Potency [1] | outcome [2] | Potency [3] | activity change, positive = activation [4] 3.92% [at 42.5 µM] | Potency [5] | Potency [7] | Potency [8]

O=C(CCCN1CCN(c2ccccn2)CC1)c1ccc(F)cc1
inactive: Potency [1] | outcome [2] | Potency [9] | activity change, positive = activation [4] -14.3% [at 42.5 µM] | Potency [5] | Potency [7] | Potency [8]

CC(C)(C)c1ccc(O)c(O)c1
inactive: Potency [1] | Potency [3] | Potency [7] | Potency [8]
active: Potency [6] 20.2 µM and 13.8 µM

CCS(=O)(=O)c1ccc(OC)c(C(=O)OC)c1
inactive: Potency [1] | outcome [2] | activity change, positive = activation [4] 4.43% [at 42.5 µM] | Potency [5]

COC(=O)c1c(Cl)c(Cl)c(C(=O)OC)c(Cl)c1Cl
inactive: Potency [1] | outcome [10] | Potency [5] | Potency [7] | Potency [8]
4.6% (inactive) and 15.8% (active): activity change, positive = activation [4]

NCCCNCCSP(=O)(O)O
inactive: activity change, negative = cytotoxicity [1] 6.46% [at 6.97 µM] | activation (H2AX phosphorylation) [2] -3.9% [at 14 µM] | activity change, negative = cytotoxicity [5] 1.03% [at 6.97 µM] | cytotoxicity [7] -8.49% [at 6.97 µM] | activity change, negative = cytotoxic [8] 0.256% [at 6.97 µM]

N=c1nc(N2CCCCC2)cc(N)n1O
inactive: Potency [1] | outcome [2] | Potency [3] | Potency [5] | Potency [6] | Potency [8]

Cc1ccc(=O)n(-c2ccccc2)c1
inactive: Potency [1] | outcome [2] | Potency [9] | activity change, positive = activation [4] -0.153% [at 42.5 µM] | Potency [5] | Potency [6] | Potency [7] | Potency [8]

CC(C)(O)C#CC(C)(C)O
inactive: Potency [1] | outcome [10] | Potency [3] | Potency [9] | activity change, positive = activation [4] 4.8% | Potency [5] | Potency [6] | Potency [7] | Potency [8]

O=c1[nH]c(=O)n([C@H]2C[C@H](O)[C@@H](CO)O2)cc1I
inactive: Potency [1] | outcome [2] | Potency [9] | activity change, positive = activation [4] 11% [at 42.5 µM] | Potency [5] | Potency [7] | Potency [8]

COc1nc(N)nc2c1ncn2[C@@H]1O[C@H](CO)[C@@H](O)[C@@H]1O
inactive: Potency [1] | outcome [10] | Potency [3] | Potency [9] | activity change, positive = activation [4] 4.89% [at 42.5 µM] | Potency [5] | Potency [6] | Potency [7] | Potency [8]

Cn1c(N)c(N=O)c(=O)n(C)c1=O
inactive: Potency [1] | outcome [10] | Potency [3] | activity change, positive = activation [4] -7.21% | Potency [5] | Potency [6] | Potency [7] | Potency [8]
